Inconclusive results are not listed. Activity calls are given as the source filed them. The call rests on the fitted dose curve; in most records, active means well fitted curve in the direction sought with a large enough effect; inconclusive means small, poorly fitted or top-dose-only effect, or another doubt; inactive means no such curve, though single readings can be large or run the other way.

Sequence of Relaxin receptor 1 (Homo sapiens) (Q9HBX9 whole entry, looked up): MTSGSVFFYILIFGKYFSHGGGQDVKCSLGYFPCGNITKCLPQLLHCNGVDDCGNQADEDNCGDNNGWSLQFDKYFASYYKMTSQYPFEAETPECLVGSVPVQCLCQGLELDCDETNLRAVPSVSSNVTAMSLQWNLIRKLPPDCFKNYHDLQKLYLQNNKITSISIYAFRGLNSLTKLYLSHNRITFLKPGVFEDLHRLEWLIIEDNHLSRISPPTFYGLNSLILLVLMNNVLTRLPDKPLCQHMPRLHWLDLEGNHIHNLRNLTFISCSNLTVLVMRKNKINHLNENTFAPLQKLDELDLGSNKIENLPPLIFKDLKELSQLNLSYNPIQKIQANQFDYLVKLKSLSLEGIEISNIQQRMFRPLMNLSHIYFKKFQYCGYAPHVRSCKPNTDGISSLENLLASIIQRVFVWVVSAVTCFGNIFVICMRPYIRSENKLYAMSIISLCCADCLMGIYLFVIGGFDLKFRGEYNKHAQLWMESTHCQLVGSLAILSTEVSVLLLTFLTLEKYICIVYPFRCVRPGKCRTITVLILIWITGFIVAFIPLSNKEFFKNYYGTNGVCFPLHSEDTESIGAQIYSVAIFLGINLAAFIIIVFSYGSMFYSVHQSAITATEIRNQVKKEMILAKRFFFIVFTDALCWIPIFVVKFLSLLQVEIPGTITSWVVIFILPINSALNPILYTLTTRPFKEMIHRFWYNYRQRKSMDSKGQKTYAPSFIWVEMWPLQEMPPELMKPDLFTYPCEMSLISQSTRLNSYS

The target in the experiment is Relaxin receptor 1 (Homo sapiens) (UniProt Q9HBX9). Nature of the experiment: qHTS Assay for Agonists of the Relaxin Receptor RXFP1: RXFP1 SAR. The following applies: HEK293T-RXFP1 cAMP TR-FRET, 30 min; efficacy: active compounds read high. The text has this:
The relaxin hormone is involved in the variety of biological functions in normal tissues and diseases. The role of relaxin is well-established in female reproduction and parturition, mammary gland and endometrial development, maintenance of myometrial quiescence during pregnancy. Relaxin signaling through its G protein-coupled receptor (GPCR) RXFP1 results in ECM remodeling through regulation of collagen deposition, cell invasiveness, proliferation and overall tissue homeostasis. […] Recombinant human relaxin (rhRlx) is currently being tested in clinical trials as a protective agent in congestive heart failure, in treating severe preeclampsia, and as an anti-fibrotic agent in systemic sclerosis. Upon relaxin binding RXFP1 activation leads to the activation of adenylate cyclase (AC) via Gs. cAMP will activate PKA, which phosphorylates many signaling proteins. Thus, detection of cAMP increase is an easy and reliable indication of relaxin receptor activation. To screen for agonists of the relaxin receptor, a HEK293T cell line stably transfected with RXFP1 was used. RXFP1 activation was assayed by changes in cAMP levels as detected with a time-resolved fluorescence energy transfer (TR-FRET) cAMP detection kit. NIH Chemical Genomics Center [NCGC] NIH Molecular Libraries Probe Production Centers Network [MLPCN] MLPCN Grant: R03 MH085705-01A1 Assay Submitter (PI): Alexander Agoulnik
This is a cell-based assay for cAMP second messenger response to screen for agonists of the RXFP1 receptor. The assay was conducted in the presence of a PDE4 inhibitor (Ro 20174). The cells were lysed and the cAMP levels were measured with a TR-FRET cAMP kit. Presence of cAMP in the cell lysate disrupts binding between the cryptate-labeled anti-cAMP and d2-labeled cAMP pair, leading to a decrease in the TR-FRET signal. Data were normalized to the controls for basal activity (buffer only) and 100% activity (29 nM porcine relaxin). The EC50 values were determined from concentration-response data modeled with the standard Hill equation 1536-well assay protocol for the HEK293 RXFP1 cAMP assay: (1) Add 3 ul HEK293 RXFP1 cell culture. 2000 cells/well in DMEM/F12, 10% FBS, 1x Pen/Strep (dispensed offline with MultiDrop Combi). (2) Incubate 16-24 hr at 37C, 5% CO2. (3) Add 1 ul 400uM Ro20174 in DPBS, 0.05% BSA, 0.005% Tween 20. (3) Add 23 nl compounds in DMSO solution. Final concentration was 0.5 - 58 uM. (4) Incubate 30 min at 37C, 5% CO2. (5) Add 1 ul cAMP-d2 in lysis buffer (HTRF cAMP HiRange kit, CisBio). (6) Add 1 ul anti-cAMP antibody-cryptate in lysis buffer (HTRF cAMP HiRange kit, CisBio). (7) Incubate 30 min at room temperature. (6) Detect the assay plate in a ViewLux plate reader (PerkinElmer) with Ex=320 nm, Em1=615 nm and Em2=665 nm. Keywords: relaxin, RXFP1, RXFP2, G-protein coupled receptor, cAMP, agonist, high throughput screening, MLSMR, MLSCN, NIH Roadmap, qHTS and NCGC
As to `O=C(Nc1cccc(-c2cccc(C(F)(F)F)c2)c1)c1ccccc1NC(=O)C1CCCCC1`, the efficacy was 15% (inactive).
Take `O=C(Nc1ccccc1C(=O)Nc1cccc(C(F)(F)F)c1)c1cccnc1`: the Potency is 5930 nM (active).
Consider `O=C(Nc1cccc(C(F)(F)F)c1)c1ccccc1NC(=O)C1CC1`, for which the Potency was 8380 nM (active).
As for `COc1ccccc1-c1ccccc1C(=O)Nc1cccc(C(F)(F)F)c1`, the efficacy is -3.31% (inactive).
For the molecule `O=C(Nc1cccc(-c2ccccc2C(F)(F)F)c1)c1ccccc1NC(=O)C1CCCCC1`, the Potency was 2650 nM (active).
On the same count and under the same terms, under `CCOc1ccccc1C(=O)Nc1sccc1C(=O)Nc1cccc(S(=O)(=O)C(F)(F)F)c1` stands 2360 nM (active); under `CCOc1ccccc1C(=O)NCCC(=O)Nc1cccc(S(=O)(=O)C(F)(F)F)c1`, 4710 nM (active); under `O=C(Nc1cccc(C(F)(F)F)c1)c1ccccc1NC(=O)C1CCCCC1`, 1880 nM (active).
On to `O=C(NCc1cccc(C(F)(F)F)c1)c1ccccc1NC(=O)C1CCCCC1`, for which the efficacy was 4.71% (inactive).
With `COc1cccc(OC)c1C(=O)Nc1ccccc1C(=O)Nc1cccc(C(F)(F)F)c1`, the Potency is 7470 nM (active).
Same read-out and setting: as for `O=C(Nc1cccc(S(=O)(=O)C(F)(F)F)c1)c1ccccc1NC(=O)C1CCCCC1`, the figure is 1060 nM (active).
Take `O=C(Nc1cccc(C(F)(F)F)c1)c1ccccc1NC(=O)c1ccccc1OC(F)(F)F`: the Potency was 1180 nM (active).
As for `COc1ccccc1C(=O)Nc1ccc(C(=O)Nc2cccc(C(F)(F)F)c2)cc1`, the efficacy is -2.02% (inactive).
In the case of `O=C(Nc1cccc(F)c1)c1ccccc1NC(=O)C1CCCCC1`, the Potency was 13300 nM (active).
With `COc1ccccc1C(=O)N(C)c1ccccc1C(=O)N(C)c1cccc(C(F)(F)F)c1`, the efficacy was 0.957% (inactive).
On to `O=C(Nc1cccc(Cl)c1)c1ccccc1NC(=O)C1CCCCC1`, for which the Potency is 3340 nM (active).
For the molecule `O=C(Nc1cccc(C(F)(F)F)c1)c1ccccc1NC(=O)C1CCC1`, the Potency was 2970 nM (active).
With `COc1ccccc1C(=O)Nc1ccccc1C(=O)Nc1cccc(S(=O)(=O)C(F)(F)F)c1`, the Potency is 188 nM (active).
On the same count and under the same terms, under `Cc1ccccc1C(=O)Nc1ccccc1C(=O)Nc1cccc(C(F)(F)F)c1` stands 4200 nM (active); under `O=C(Nc1cccc(C(F)(F)F)c1)c1ccccc1NC(=O)C1CCCCCC1`, 2110 nM (active); under `CSc1cccc(NC(=O)c2ccccc2NC(=O)C2CCCCC2)c1`, 5290 nM (active).
On the same count and under the same terms, as for `COc1cccc(C(=O)Nc2ccccc2C(=O)Nc2cccc(C(F)(F)F)c2)c1`, the figure is 1880 nM (active).
As for `CCOc1ccccc1-c1nc2c(C(=O)Nc3cccc(S(=O)(=O)C(F)(F)F)c3)cccc2[nH]1`, the efficacy was 4.9% (inactive).
Consider `CCOc1ccccc1C(=O)Nc1ncccc1C(=O)Nc1cccc(S(=O)(=O)C(F)(F)F)c1`, for which the Potency is 1670 nM (active).
Still for that read-out and setting: under `CC(C)(C)c1cccc(NC(=O)c2ccccc2NC(=O)C2CCCCC2)c1` stands 2650 nM (active); under `COc1ccccc1C(=O)Nc1ccccc1C(=O)Nc1cccc(C(F)(F)F)c1`, 334 nM (active); under `O=C(Nc1cccc([N+](=O)[O-])c1)c1ccccc1NC(=O)C1CCCCC1`, 5930 nM (active).
Still for that read-out and setting: as for `CCOc1ccccc1C(=O)Nc1ccccc1C(=O)Nc1cccc(C(F)(F)F)c1`, the figure is 265 nM (active); as for `CCSc1ccccc1C(=O)Nc1ccccc1C(=O)Nc1cccc(S(=O)(=O)C(F)(F)F)c1`, 529 nM (active).
Same read-out and setting: as for `CCOc1ccccc1C(=O)Nc1cccnc1C(=O)Nc1cccc(S(=O)(=O)C(F)(F)F)c1`, the figure is 4710 nM (active); as for `CCOc1ccccc1C(=O)Nc1ccccc1CNc1cccc(S(=O)(=O)C(F)(F)F)c1`, 2650 nM (active); as for `O=C(Nc1ccccc1C(=O)Nc1cccc(C(F)(F)F)c1)c1ccccc1`, 1330 nM (active).
On to `O=C(Nc1ccccc1C(=O)Nc1cccc(C(F)(F)F)c1)c1ccccc1Cl`, for which the Potency is 3740 nM (active).
Regarding `CC(C)Oc1ccccc1C(=O)Nc1ccccc1C(=O)Nc1cccc(C(F)(F)F)c1`, the Potency was 471 nM (active).
The same measure, in the same setting: as for `COc1ccccc1Nc1ccccc1C(=O)Nc1cccc(C(F)(F)F)c1`, the figure is 4710 nM (active).
On to `COc1ccccc1C(=O)N(C)c1ccccc1C(=O)Nc1cccc(C(F)(F)F)c1`, for which the efficacy was -2.4% (inactive).
In the case of `O=C(Nc1cccc(SC(F)(F)F)c1)c1ccccc1NC(=O)C1CCCCC1`, the Potency was 1880 nM (active).
With `CCOc1ccccc1S(=O)(=O)Nc1ccccc1C(=O)Nc1cccc(S(=O)(=O)C(F)(F)F)c1`, the efficacy was -2.44% (inactive).
As to `CCOc1ccccc1C(=O)Nc1ccncc1C(=O)Nc1cccc(S(=O)(=O)C(F)(F)F)c1`, the Potency is 747 nM (active).
Take `O=C(Cc1ccccc1)Nc1ccccc1C(=O)Nc1cccc(C(F)(F)F)c1`: the Potency is 8380 nM (active).
